Screening results: PubChem, National Center for Advancing Translational Sciences (NCATS)
TDP1 cell noCPT: qHTS for Inhibitors of human tyrosyl-DNA phosphodiesterase 1 (TDP1): qHTS in cells in absence of CPT. 15% of 420,000 active. AID 686978, 2013. DT40 Tdp1-/- hTDP1 cells, no CPT, ATP luminescence, 48 h. Potency, µM (highest dose often 46.2 µM), most hits filed as inhibitors; also: nearly all actives have a fitted effect of over 55% in size
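Compound effects on proliferation are scored in DT40 Tdp1-/-;hTDP1 cells in the absence of CPT. ATP levels (CellTiter-Glo luminescence) are recorded after a ≥48 hr, 37 °C incubation.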
D3 ag: D3 dopamine receptor (human) agonism; P35462; D3R DiscoveRx beta-arrestin cells, luminescence, 90 min; max activation, %; 0.58% of 410,000 active; AID 652048; in the data active = max activation above about 30%
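Agonist mode: compounds and dopamine controls were applied to plated cells for 90 min at 37 degrees C after an overnight attachment at 1500 cells/well. Luminescent read-out followed 30 - 60 minutes at room temperature with DiscoveRx detection reagent.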
DRD3 antagonist: D3 dopamine receptor (human) antagonism; P35462; D3R cells, DiscoveRx beta-arrestin luminescence, antagonist mode; active compounds read low; max response, negative = inhibition, %; 2.5% of 360,000 active; in the data active = max response below about -50%; inconclusive = no clear call, values can overlap the other calls
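Cells expressing the human receptor were seeded at 1500 cells/well, incubated overnight at 37 degrees C in 5% CO2, then exposed to library compounds with dopamine controls for 90 minutes at 37 degrees C before luminescent detection.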
IL1B secr inh: inhibitors of inflammasome signaling (IL-1 beta secretion); THP-1 LPS/ATP IL-1B secretion, AlphaLISA, 16 h; active compounds read low; activity change, % at 57.5 µM; 4.7% of 360,000 active; AID 743279; in the data active = activity change below about -50%; inconclusive = mostly about -30% to -49%
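THP-1 cells pretreated 1 hr with compounds (up to 57.5 uM final), then stimulated with LPS (250 ng/mL final) plus ATP (1.25 mM final); secreted IL-1B measured by AlphaLISA after 16 hr, decreased signal indicating inhibition.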
ClpP mod: qHTS Assay for Activators of ClpP. Potency, µM (titrated, usually from 57.5 µM). AID 651965, 2013. purified B. subtilis ClpP, FRET peptide cleavage, 20 min. 1.9% of 340,000 active; active = well fitted falling curve with a large enough effect; inconclusive = small, poorly fitted or top-dose-only effect; inactive = no such curve, though single readings can be large or run the other way; also: the source files actives as falling curves though it sought activators and does not explain the sign; nearly all actives have a fitted effect of over 65% in size
Target sequence (P80244 whole entry, looked up): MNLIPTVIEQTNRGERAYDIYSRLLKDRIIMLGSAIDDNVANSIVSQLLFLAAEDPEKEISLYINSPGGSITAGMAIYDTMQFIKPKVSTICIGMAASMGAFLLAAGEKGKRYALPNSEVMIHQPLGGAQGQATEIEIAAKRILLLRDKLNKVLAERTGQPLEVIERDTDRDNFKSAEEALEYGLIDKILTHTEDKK
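ClpP 10 microg/mL final, pH 8 Tris/KCl buffer with BSA, glycerol, Tween-20; compound pinned in; FRET-FV substrate; RT 20 min; Ex320/Em430; ΔFRET vs ADEP 5.8 microM, DMSO, no enzyme.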
TDP1 cell CPT: DT40-hTDP1 cell growth loss with CPT | Potency, µM (doses to about 46.2 µM), hits mostly inhibitors | AID 686979 | chicken DT40 Tdp1-/-;hTDP1 cells + 20 nM CPT, ATP luminescence, 48 h | 12% of 420,000 active; also: nearly all actives have a fitted effect of over 55% in size
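Chicken DT40 Tdp1-/- cells stably complemented with human TDP1 were seeded at 400 cells/well in medium containing 20 nM camptothecin, exposed to pin-transferred compounds, and grown at 37 °C for at least 48 hr. Viability was read as ATP luminescence.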
Of the large screens only hits and unclear results are named; the others gave an inactive call. Only some compounds are listed: those with a hit (about 21% of all), similar ones and a draw of the others. Unless noted, calls follow the shape of the dose curve; as a rule, active = well fitted inhibition curve with a large enough effect; inconclusive = small, poorly fitted or top-dose-only effect; inactive = flat fitted curve, though single readings scatter.

Cc1ccc(S(=O)(=O)N2CCCCC2)cc1NC(=O)CCc1nc2ccccc2c(=O)[nH]1	TDP1 cell noCPT inconclusive, TDP1 cell CPT inconclusive
COc1ccc(/C=N/Nc2nnc(-c3ccccc3)c(=O)[nH]2)cc1	TDP1 cell noCPT 7.3µM, IL1B secr inh -71, ClpP mod 25µM, TDP1 cell CPT 12µM
COc1ccccc1-c1cc(C(=O)N/N=C\c2cnn(C)c2C)c2ccccc2n1	TDP1 cell noCPT inconclusive, TDP1 cell CPT inconclusive
Cc1cccc(CN2CCN(c3nc4nonc4nc3NC3CC3)CC2=O)c1	none (no result: ClpP mod)
CC(C)C[C@H]1CN([C@@H](CC(C)C)CN2CCC[C@@H]2CN2C(=O)C(=O)NC[C@@H]2Cc2ccccc2)C(=O)C(=O)N1CC1CCCCC1	TDP1 cell noCPT inconclusive, IL1B secr inh inconclusive, TDP1 cell CPT inconclusive
O=C(C[C@H]1CC[C@@H](NS(=O)(=O)c2ccccc2)[C@@H](CO)O1)NCc1ccc(Cl)c(Cl)c1	TDP1 cell noCPT 21µM, TDP1 cell CPT 21µM
COC(=O)C(CC(C)C)NC(=O)C(N)Cc1ccccc1 (stereo not given)	none
NC(=O)CCCn1c(C(=O)c2ccc(Cl)cc2)c2ccc([N+](=O)[O-])cc2[n+]1[O-]	TDP1 cell noCPT 8.2µM, TDP1 cell CPT 3.7µM
CCS(=O)c1ccccc1C(=O)OCC(=O)Nc1cccc(S(=O)(=O)N2CCCCC2)c1 (stereo not given)	TDP1 cell noCPT 5.8µM, TDP1 cell CPT 12µM
CC(C)(C)C(=O)OCC(=O)[C@H]1CC[C@H]2[C@@H]3CCC4=CC(=O)CC[C@]4(C)[C@H]3CC[C@]12C	none (no result: DRD3 antagonist, IL1B secr inh, ClpP mod)
O=C1N[C@H](Cc2ccccc2)COC(=O)[C@H](Cc2ccc(F)cc2)CC/C=C/C[C@@H]1CC(=O)N(CCO)Cc1ccccc1	TDP1 cell noCPT inconclusive, IL1B secr inh -55, TDP1 cell CPT 10µM
CCC(C)Sc1ccc([C@H]2N[C@@](C)(C(=O)OC)[C@H]3C(=O)N(C)C(=O)[C@@H]23)cc1OC (stereo not given in full)	TDP1 cell noCPT inconclusive
Cc1cc(C)cc(NS(=O)(=O)c2cnc(Cl)c(Cl)c2)c1	TDP1 cell noCPT inconclusive, DRD3 antagonist inconclusive, TDP1 cell CPT inconclusive
O=C(NCc1ccccc1)c1cc(-c2ccco2)on1	TDP1 cell noCPT inconclusive
COc1cccc(CNC(=O)COC(=O)CCS(=O)(=O)c2ccc(C)cc2)c1	none
Cc1cc(C)c2nc(NC(=O)c3ccc(S(=O)(=O)N4CCc5ccccc54)cc3)sc2c1	none (no result: DRD3 antagonist, IL1B secr inh)
CCn1cc(Cl)c(C(=O)N2N=C3/C(=C/c4cccs4)CCCC3C2c2cccs2)n1 (stereo not given)	TDP1 cell noCPT inconclusive, IL1B secr inh inconclusive, TDP1 cell CPT 18µM
CC1CCCN(S(=O)(=O)c2ccc(NC(=O)CN3CCCCC3)cc2)C1 (stereo not given)	none
Oc1ccc(-c2n[nH]c(=S)n2-c2ccc3c(c2)OCCO3)c(O)c1	TDP1 cell noCPT inconclusive, IL1B secr inh -94, TDP1 cell CPT inconclusive
CCc1cccc(-n2c(=O)c3cccnc3n2CC(=O)NCc2ccccc2)c1	TDP1 cell noCPT inconclusive, TDP1 cell CPT inconclusive (no result: DRD3 antagonist, IL1B secr inh)
C[C@H](CO)N1C[C@H](C)[C@@H](CN(C)Cc2cccc(C(F)(F)F)c2)OCc2cnnn2CCCC1=O	TDP1 cell noCPT inconclusive, TDP1 cell CPT inconclusive
COc1ccc(-c2c(C)nc(N)nc2-c2ccc(OC)cc2O)cc1	none (no result: ClpP mod)
O=C1/C(=C/c2ccncc2)CCc2ccccc21	TDP1 cell noCPT 23µM, IL1B secr inh -102, TDP1 cell CPT inconclusive
CCC(C)(C)c1ccc(OCC(=O)Nc2ccncc2)cc1	TDP1 cell CPT inconclusive
O=C(CSc1nnc(CNC(=O)c2cccs2)o1)c1ccc(Cl)cc1	TDP1 cell noCPT inconclusive, IL1B secr inh -58, TDP1 cell CPT 21µM
COCCOC(=O)c1c(C)oc2ccc(NS(=O)(=O)c3ccc(C)cc3)cc12	TDP1 cell noCPT 25.9µM, TDP1 cell CPT inconclusive
C=C1CCC2[C@](C)(CO)[C@H](O)CC[C@@]2(C)[C@@H]1C/C=C1/C(=O)OC[C@H]1O (stereo not given in full)	none (no result: D3 ag, DRD3 antagonist, IL1B secr inh, ClpP mod)
COCCCNc1ncnc2c1cnn2-c1ccc(F)cc1	TDP1 cell noCPT 5.8µM, TDP1 cell CPT 5.2µM (no result: DRD3 antagonist, IL1B secr inh)
CN(CC(=O)NCCN1CCN(c2ccccc2)CC1)S(=O)(=O)c1ccc2c(c1)CCC(=O)N2	TDP1 cell noCPT inconclusive, DRD3 antagonist -64.0, TDP1 cell CPT inconclusive
